Source: PubChem BioAssay (National Center for Advancing Translational Sciences (NCATS))
AMA1-RON2 inh = disrupts binding of P. falciparum AMA1 to RON2; AID 720542; Potency, µM (doses to about 58.2 µM), for the others: at the highest dose activity change, negative = inhibition, hits mostly inhibitors; 0.2% of 360,000 active; AlphaScreen AMA1-biotinylated RON2 peptide binding;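 also: 0% = vehicle wells and -100% = peptide control; nearly all actives have a fitted effect of over 45% in size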
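AMA1 (3D7) with his tag at 25 nM final met compounds first, then biotinylated RON2 peptide at 25 nM; detection used donor plus acceptor beads, 10 µg/mL apiece, read by AlphaScreen after 30 min at room temperature.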
AmpC no deterg = blocks E. coli AmpC beta-lactamase in detergent-free assay. AmpC nitrocefin hydrolysis, absorbance 480 nm, 0.0001% Triton. 0.52% of 330,000 active. Potency, µM (series often up to 57.1 µM), for inactives: top-dose activity change, negative = inhibition, most hits filed as inhibitors;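 also: plate controls were no compound for no effect and no enzyme for full effect; nearly all actives have a fitted effect of over 20% in size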
Target sequence (P00811 whole entry, looked up): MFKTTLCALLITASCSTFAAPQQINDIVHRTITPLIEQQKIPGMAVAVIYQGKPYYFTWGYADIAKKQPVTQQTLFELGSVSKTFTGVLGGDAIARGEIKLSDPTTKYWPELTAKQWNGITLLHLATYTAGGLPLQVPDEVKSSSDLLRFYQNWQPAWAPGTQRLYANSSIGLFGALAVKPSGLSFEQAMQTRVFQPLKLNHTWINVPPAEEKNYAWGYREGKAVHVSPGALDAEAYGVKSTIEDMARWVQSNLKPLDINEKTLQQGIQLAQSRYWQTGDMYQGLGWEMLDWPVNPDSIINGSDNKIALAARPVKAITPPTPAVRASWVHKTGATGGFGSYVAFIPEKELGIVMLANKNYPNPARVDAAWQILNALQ
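20 mM phosphate pH 7.0 + 0.01% (detergent screen) or 0.0001% Triton X-100; 5.3 nM AmpC reagent; cpd preinc 15 min RT; nitrocefin (800 uM stock) to start; A480 q20 s × 4 min; Activity was normalised to no-enzyme and no-compound control wells.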
Pf growth 48h = inhibits P. falciparum growth in the first generation, 48 h; P. falciparum luciferase growth in erythrocytes, 48 h; Potency, µM (titrated, usually from 28.7 µM), without a hit: at the top dose activity change, negative = inhibition, most hits filed as inhibitors; 5.9% of 310,000 active
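Luciferase-expressing parasites in RBCs, 2% Hct / 0.1% parasitemia final; RPMI 1640 + 0.5% Albumax; 37 C, 5% CO2, one generation; luminescence read-out, lower signal = inhibition.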
AmpC detergent = inhibitors of E. coli AmpC beta-lactamase with detergent; P00811; AmpC hydrolysis of nitrocefin, absorbance 480 nm, 0.01% Triton; Potency, µM (top dose mostly 114 µM), without a hit: top-dose activity change, negative = inhibition, actives largely listed as inhibitors; 0.041% of 370,000 active;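 also: 0% = no-compound wells and -100% = no-enzyme wells; nearly all actives have a fitted effect of over 25% in size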
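AmpC (5.3 nM in the dispensed reagent) in 20 mM phosphate pH 7.0 with 0.01% (detergent screen) or 0.0001% Triton X-100 was preincubated with compounds for 15 min at room temperature. Nitrocefin was then added from an 800 uM solution, and hydrolysis was followed at 480 nm.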
HCV inhibitor = inhibitors of hepatitis C virus infection; Huh7.5.1 HCVcc-Cre infection, luciferase reporter, 44 h; Potency, µM (titrated, usually from 41.8 µM), for inactives: at the highest dose activity change, negative = inhibition, actives largely listed as inhibitors; 3.4% of 340,000 active; AID 651820
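Seed cells (1,000/well) for 4 h; treat with compound and infect with HCVcc-Cre, moi about 0.5. Incubate 44 h, then detect luciferase activity.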
Pf growth 96h = P. falciparum growth inhibition at 96 hours | P. falciparum luciferase reporter growth, 96 h | Potency, µM (top dose mostly 28.7 µM), without a hit: at the highest dose activity change, negative = inhibition, hits mostly inhibitors | 6.9% of 320,000 active | AID 504834
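Compounds incubated with erythrocytes infected by luciferase-expressing P. falciparum (2% hematocrit, 0.05% parasitemia final) for 96 hours, 37 C in 5% CO2. Growth inhibition scored as decreased luciferase luminescence.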
* = called active by the depositor; [ ] = another dose, or the depositor's remark. Hits are enriched below; roughly 11% of the tested compounds scored in any of these assays. Calls follow the shape of the dose curve; as a rule, active = well fitted curve in the direction sought with a large enough effect; inconclusive = small, poorly fitted or top-dose-only effect, or another doubt; inactive = no such curve, though single readings can be large; an effect the other way counts as inactive or inconclusive. Unless noted, % is scaled to controls: 0 for no effect and ±100 for the full control effect; potency is read from the fitted curve at half-maximal effect.

For O=C(c1ccc(Br)cc1)N(Cc1ccco1)c1ccccn1 the results were AmpC detergent 0%.
Screening Cc1ccc(NC(=O)c2oc3c(c2C)-c2[nH]ncc2CC3)c(Cl)c1 returned AmpC detergent 0%.
`Cc1cc(C)c(NC(=O)CCCN2CCOCC2)c(C)c1` gave AMA1-RON2 inh 5%, AmpC no deterg -18%, Pf growth 48h 5%, AmpC detergent 3%, HCV inhibitor 0% and Pf growth 96h 21%.
`O=C(CN1CCC(NC(=O)c2cccc(F)c2)CC1)Nc1ccc(Br)cc1` gave AMA1-RON2 inh -5%, AmpC no deterg 11%, Pf growth 48h -13%, AmpC detergent -7%, HCV inhibitor 10µM* and Pf growth 96h inconclusive.
`O=C1C(Cl)=C(N2CCOCC2)C(=O)N1c1ccc(Br)cc1` gave AMA1-RON2 inh -1%, AmpC no deterg -44%, Pf growth 48h inconclusive, AmpC detergent inconclusive, HCV inhibitor -1% and Pf growth 96h 12µM*.
Screening O=C(Nc1ccc(Cl)c(S(=O)(=O)N2CCOCC2)c1)c1cccs1 returned AMA1-RON2 inh 3%, AmpC no deterg -29% and HCV inhibitor -14%.
`Cc1cc(C)c2c(n1)SCCN2C(=O)Nc1ccc(C(=O)Nc2ccc(C(C)C)cc2)cc1` gave AmpC detergent -4%.
CCN1CCN(C(=O)c2ccc3c(=O)n(Cc4ccccc4OC)c(=S)[nH]c3c2)CC1 was read as AMA1-RON2 inh 30%, AmpC no deterg 35%, Pf growth 48h -1%, AmpC detergent 1%, HCV inhibitor 11µM* and Pf growth 96h 160%.
Cc1cccc(C)c1NC(=O)CN(C)CCc1ccccc1 was read as AMA1-RON2 inh 6%.
Screening COC(=O)c1c(NC(=O)c2ccccc2)sc(C(=O)c2ccccc2)c1C returned AMA1-RON2 inh 1%, AmpC no deterg -10%, Pf growth 48h inconclusive, AmpC detergent -11%, HCV inhibitor inconclusive and Pf growth 96h 9.3µM*.
N#Cc1ccccc1NC(=O)C(=O)NCCc1csc2nc(-c3cccc(F)c3)nn12 was read as AmpC detergent -6%.
CCOc1ccc(S(=O)(=O)n2cc(F)c(=O)[nH]c2=O)cc1 was read as AMA1-RON2 inh 0%, AmpC no deterg -5%, Pf growth 48h inconclusive, AmpC detergent -6%, HCV inhibitor 21% and Pf growth 96h 13µM*.
CCN1CCN(Cc2ccc(NC(=O)c3ccc(C)c(NC(=O)C[C@@H]4NC(=O)[C@H](Cc5ccccc5)NC4=O)c3)cc2C(F)(F)F)CC1 was read as AMA1-RON2 inh 73%, AmpC no deterg 131%, Pf growth 48h inconclusive, AmpC detergent 3%, HCV inhibitor -2% and Pf growth 96h inconclusive.
For CC(C)c1c(C#N)c(N)nc(SCC(=O)c2cc3ccccc3oc2=O)c1C#N the results were AMA1-RON2 inh 22%, AmpC no deterg -37%, Pf growth 48h 1%, AmpC detergent -21%, HCV inhibitor inconclusive and Pf growth 96h 57%.
For C=CCn1c(SCC(=O)Nc2cc(C)nn2-c2ccccc2)nnc1C1CCCCC1 the results were AMA1-RON2 inh 4%, AmpC no deterg 36%, Pf growth 48h -15%, AmpC detergent 0%, HCV inhibitor inconclusive and Pf growth 96h 12µM*.
`Cc1ccc(-c2cc(C(=O)Nc3c(C)n(C)n(-c4ccccc4)c3=O)no2)cc1` gave AMA1-RON2 inh 0%, AmpC no deterg -7%, Pf growth 48h 37%[1.15 µM], AmpC detergent -5%, HCV inhibitor 9% and Pf growth 96h 11%.
c1csc(-c2nc(N3CCOCC3)c3ccccc3n2)c1 was read as AMA1-RON2 inh 1%, AmpC no deterg 0%, Pf growth 48h -1%, AmpC detergent 4%, HCV inhibitor 11µM* and Pf growth 96h 4%.
